Results: PubChem BioAssay (NCI)
“And” between values parts separate entries of the source, which are not always exact repeats. Equal entries are not always repeated. This is part of a sample that, as a whole, favours compounds with a hit. Of some 83,000 tested, about 20% had one in any assay.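 Single-dose data. Exposure time 48 hours. Values below 10 considered active.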 Values without a mark were called inactive. The source made the active and inactive calls. Where a SMILES comes first, the peptide text is derived from it. Bridges are numbered along the chain shown (N, C = ends). [ ]: non-standard residue; d: D form. The star is where a group is joined. ξ: configuration not given here. ξNMePhe(4-NMe2) = CNC(Cc1ccc(N(C)C)cc1)C(=O)O; Picolinoyl(3-OH) = O=C(c1ncccc1O)*; ξPip(4-oxo) = O=C1CCNC(C(=O)O)C1; Phg = N[CH](C(=O)O)c1ccccc1; Abu = CC[CH](N)C(=O)O

How the values were obtained:
Test in all cases: NCI-60 one-dose screen, 48 h (100 = growth as untreated, 0 = no growth, -100 = all killed)
SR leukemia = details: 10 µM
OVCAR-8 ovarian = details: 10 µM
OVCAR-5 ovarian = details: 10 µM
OVCAR-4 ovarian = details: 10 µM
SK-OV-3 ovarian = details: 10 µM
IGROV1 ovarian = details: 10 µM
OVCAR-3 ovarian = details: 10 µM
HS 578T breast = details: 10 µM
NCI/ADR-RES ovarian = details: 10 µM
T-47D breast = details: 10 µM
BT-549 breast = details: 10 µM
MDA-MB-435 melanoma = details: 10 µM
SW-620 colon = details: 10 µM
MCF7 breast = tested on: MCF7 breast
HCT-116 colon = details: 10 µM
HCC-2998 colon = details: 10 µM
KM12 colon = details: 10 µM
RPMI-8226 leukemia = details: 10 µM

SMILES	growth (SR leukemia)	growth (OVCAR-8 ovarian) [%]	growth (OVCAR-5 ovarian)	growth (OVCAR-4 ovarian)	growth (SK-OV-3 ovarian)	growth (IGROV1 ovarian)	growth (OVCAR-3 ovarian)	growth (HS 578T breast)	growth (NCI/ADR-RES ovarian)	growth (T-47D breast)	growth (BT-549 breast)	growth (MDA-MB-435 melanoma)	growth (SW-620 colon) [%]	growth (MCF7 breast; 10 µM unless noted)	growth (HCT-116 colon)	growth (HCC-2998 colon)	growth (KM12 colon)	growth (RPMI-8226 leukemia)	growth (MCF7 breast; 10 µM) [%]	growth (MCF7 breast; 100 µM)
COC(=O)c1cccnc1	104%	92.2	90.3%	110%	101%	91.9%	106%	99.3%	95.9%	118%	85.5%	105%	97.4	96.4%	97.8%	104%	112%			
Oc1ccc2c(c1)OCC1(O)Cc3cc(O)c(O)cc3C21 (centres undefined)	78.4%		96.3%	38.2%	193%	75.3%	93.7%	102%	91.7%	168%	88.9%	92.3%	95	103%	84.1%	64.8%		62.5%		
Sc1ccc(Nc2c3ccccc3nc3ccccc23)cc1	80.5%	106	99.2%	95.6%	79.2%	89.3%	100%	112%	51.3%	38%	94.6%	92.8%	61.3	71.7%	96.4%	68.9%				
C=CCCCCCCCCCOC(C)=O	91.4%		103%	103%	104%		103%	99.7%	107%	97.9%	132%	110%	105	96.2%	110%	98.4%	103%	101%		
O=S(=O)(Cc1ccccc1)c1ccccc1	99.9%	102	106%	98.1%	113%	114%	107%	133%	117%	110%	105%	107%	115	99.5%	103%	105%	110%			
N#CCCc1ccc(O)cc1	94.6%	93.9	95.6%	111%	106%	116%	110%	102%	116%	101%	114%	99.8%	102	98.4%	116%	115%	114%			
CCNc1nc2c(cnn2C)c(=O)[nH]1	92.3%		103%	109%	96.2%	84.5%	109%	92.5%	108%	92.5%	102%	106%	97.9	100%	99.2%	105%	108%	99.8%		
CC(=O)OCC1=CC2OC(=O)C3=COC(OC4OC(CO)C(O)C(O)C4O)C1C32 (centres undefined)	120%		111%	129%		71.3%	112%		32.9%	105%	110%	109%	111		123%	300%	107%	114%	96.7	78% and 90.4%
O=C(O)C(c1ccccc1)C(O)c1ccccc1 (centres undefined)	94.6%	99.4	103%	120%	99.9%	101%	116%	100%	107%	94.4%	110%	105%	106	95.3%	105%	97.9%	108%			
COc1cc2cc(c1Cl)N(C)C(=O)C[C@H](OC(=O)[C@H](C)N(C)C(C)=O)[C@]1(C)O[C@H]1[C@H](C)[C@@H]1C[C@@](O)(NC(=O)O1)[C@H](OC)C=C/C=C(\C)C2	10.2%		32.4%					9.98% (active)	3.31% (active)	74.6%	-21% (active)	-53.3% (active)	26.5	14.2%	-18.6% (active)	-32% (active)	-42.3% (active)	-4.44% (active)		
Cc1ccc(S(=O)(=O)O)c(C)c1	95.2%	105	104%	86.5%	95.7%	103%	110%	93.8%	104%	92.5%	109%	107%	98.8	95.3%	101%	107%	109%			
CCC1NC(=O)C(NC(=O)c2ncccc2O)C(C)OC(=O)C(c2ccccc2)NC(=O)C2CC(=O)CCN2C(=O)C(Cc2ccc(N(C)C)cc2)N(C)C(=O)C2CCCN2C1=O (centres undefined) (tested in a mixture with another compound) ({Picolinoyl(3-OH)}-T[Abu]P[ξNMePhe(4-NMe2)][ξPip(4-oxo)][Phg]; ester 1-C; configuration not given here)	52.1%		-21.3% (active)	48.1%	95.5%	64%	63.1%		179%	64.8%	54.6%	57.1%	68.3	46.5%	34.2%		74.9%	34.1%		
CSC[C@H](NC(=O)COc1cccc2cnccc12)C(=O)NC(Cc1ccccc1)C(O)C(=O)N1CSC[C@H]1C(=O)NC(C)(C)C (some centres undefined)	84.5%		91.7%		115%		101%	86.8%	106%	111%	105%	103%	105	114%	121%	108%	116%	102%		
COc1cc2c3c(n(C)c(=O)c2cc1OC)-c1cc2c(cc1C3=O)OCO2	17.6%			55.8%	74.6%	11.3%	104%	102%	77.5%	28.2%	68.6%	72.3%	58.8	26.8%	51.5%	64.5%	83.9%	48.2%		
O=C(O)COCC(=O)O	95.3%	98.2	107%	88.6%	111%	105%	103%	117%	106%	129%	122%	109%	102	100%	108%	114%	96.4%			
OCc1ccc(-c2ccc(-c3ccc(CO)s3)o2)s1	60.8%		103%	-22.4% (active)	78.2%	-73% (active)	-30.8% (active)	81.8%	65.1%	-15.5% (active)	58.4%	38%	10.9	9.78% (active)	5.2% (active)	-14.5% (active)	81.5%	-22.5% (active)		
N#C/C(=C\c1cc(O)c(O)c(O)c1)C(N)=O	72.9%		98.2%	45.7%	110%	122%	107%	110%	102%	110%	96.5%	89.4%	116	100%	92.8%	98.3%	103%	19.6%		
O=c1[nH][nH]c(=O)c2cc([N+](=O)[O-])ccc12	94.9%		110%	99.2%	101%	103%	127%	100%	105%	96.1%	106%	109%	101	99.8%	101%	99.6%	106%	106%		
CC(=O)c1sc2c(c1OC(=O)c1ccc(Cl)cc1Cl)c(=O)n(-c1ccccc1)c(=S)n2-c1ccccc1	-10.4% (active)		-4.64% (active)		5.36% (active)		24.1%	-26.8% (active)	7.59% (active)	61.1%	-24.4% (active)	4.71% (active)	14		-0.425% (active)	24.6%	-0.943% (active)	-43.1% (active)	51.2	6.27% (active) and -47.6% (active)
